Shown are actives, neighbours in structure and some others; about 6.3% of the full set was active somewhere.
tim10-1 inh – growth inhibitors of tim10-1 mutant yeast, primary screen, luminescence, uHTS. 330,000 tested, 2.2% active. AID 463190, 2010. inhibition, % at 20 µM. S. cerevisiae tim10-1 ts strain growth, BacTiter-Glo, 24 h;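 active means inhibition of at least 40%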;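 further: mutant grown at 25 °C; 0% = DMSO wells with yeast and 100% = wells holding no yeast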
TIM10 inh – growth inhibitors of isogenic TIM10 control yeast, primary screen, counter-screen for tim10-1 yeast inhibitor project, luminescence, uHTS. S. cerevisiae TIM10 strain growth, BacTiter-Glo luminescence, 24 h. inhibition, % at 10 µM. 330,000 tested, 1.4% active. AID 463195, 2010;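 active means inhibition of 40% or more at the single tested concentration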;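 further: wild-type TIM10 isogenic control strain grown at permissive 25 °C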
Mdm2-MdmX inh – inhibitors of human Mdm2-MdmX association, primary screen, cell-based, luminescence, split luciferase, SaOS-2, uHTS | SaOS-2 split-luciferase Mdm2/MdmX complementation | inhibition, % at 8 µM | 330,000 tested, 3% active | AID 485346, 2010;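 active means inhibition of at least 50% at 8 µM in the primary screen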
Target sequence (O15151 whole entry, looked up): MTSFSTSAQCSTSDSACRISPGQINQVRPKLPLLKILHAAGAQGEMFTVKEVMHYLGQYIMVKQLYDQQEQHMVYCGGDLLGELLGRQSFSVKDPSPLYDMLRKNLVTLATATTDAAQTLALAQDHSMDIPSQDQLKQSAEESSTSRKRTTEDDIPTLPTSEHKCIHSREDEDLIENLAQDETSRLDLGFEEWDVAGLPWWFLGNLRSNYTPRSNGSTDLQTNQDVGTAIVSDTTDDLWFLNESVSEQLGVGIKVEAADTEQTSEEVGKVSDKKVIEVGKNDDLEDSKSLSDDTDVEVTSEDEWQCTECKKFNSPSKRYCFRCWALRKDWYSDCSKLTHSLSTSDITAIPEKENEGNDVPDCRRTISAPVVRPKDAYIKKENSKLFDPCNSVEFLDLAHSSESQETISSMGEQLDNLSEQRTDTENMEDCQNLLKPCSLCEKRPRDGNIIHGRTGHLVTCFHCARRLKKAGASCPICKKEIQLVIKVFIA
Target sequence (Q00987 whole entry, looked up): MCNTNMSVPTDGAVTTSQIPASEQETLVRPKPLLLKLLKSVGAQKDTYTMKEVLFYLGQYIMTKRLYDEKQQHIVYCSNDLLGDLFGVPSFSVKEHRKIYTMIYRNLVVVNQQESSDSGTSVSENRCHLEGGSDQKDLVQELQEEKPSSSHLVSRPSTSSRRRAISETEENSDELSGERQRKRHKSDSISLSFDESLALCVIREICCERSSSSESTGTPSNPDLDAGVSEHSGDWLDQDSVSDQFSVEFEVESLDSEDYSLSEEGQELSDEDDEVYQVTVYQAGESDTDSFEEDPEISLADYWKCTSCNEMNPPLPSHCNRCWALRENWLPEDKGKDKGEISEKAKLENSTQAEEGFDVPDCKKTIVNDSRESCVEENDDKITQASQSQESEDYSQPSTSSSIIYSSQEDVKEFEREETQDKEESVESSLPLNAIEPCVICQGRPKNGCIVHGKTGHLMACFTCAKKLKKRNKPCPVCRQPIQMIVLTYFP
MPTP block – mitochondrial permeability transition pore inhibitors, primary screen, biochemical, isolated mouse mitochondria, absorbance | inhibition, % at 10 µM | 360,000 tested, 1.4% active | AID 602449, 2012 | Ca2+ swelling absorbance, 30 min;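 active means inhibition of 50% or more, scaled per plate between neutral and stimulator controls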;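 further: 0% = DMSO wells given calcium and 100% = 1 mM EGTA wells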
tim23-1 inh – growth inhibitors of tim23-1 mutant yeast, primary screen, luminescence, uHTS; S. cerevisiae tim23-1 growth, BacTiter-Glo luminescence, 24 h; inhibition, % at 20 µM; 330,000 tested, 1.3% active; AID 463212, 2010;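 active means growth inhibition of the mutant yeast at or above 50%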;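 further: temperature-sensitive mutant grown at 25 °C; plate controls were DMSO-treated mutant yeast for no effect and medium wells lacking yeast for full effect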
TIM10 conf – growth inhibitors of wild-type TIM10 yeast, confirmation, counter-screen for tim10-1 synthetic lethality project, single concentration, luminescence, S. cerevisiae | shares compounds with TIM10 inh | S. cerevisiae tim10 strain growth, BacTiter-Glo luminescence, 24 h | inhibition, % at 10 µM | 4,600 tested, 63% active;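 active means inhibition of yeast growth at or above a set limit in either of two replicates at 10 µM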;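 further: this counterscreen used the strain with wild-type TIM10; 0% = yeast with DMSO and 100% = medium wells lacking yeast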
tim23-1 confirm – tim23-1 mutant yeast growth inhibitors, confirmation, luminescence, single concentration; shares compounds with tim23-1 inh; S. cerevisiae tim23-1 growth, BacTiter-Glo luminescence, 24 h; inhibition, % at 20 µM; 4,400 tested, 83% active;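 active means inhibition above about 39% in either of two replicate wells at 20 µM, limit read from the data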;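 further: temperature-sensitive tim23-1 mutant grown at 25 °C; 0% = DMSO wells with yeast and 100% = medium wells without yeast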
Numbers without * were called inactive; . = not tested or not shown.

SMILES | tim10-1 inh | TIM10 inh | Mdm2-MdmX inh | MPTP block | tim23-1 inh | TIM10 conf | tim23-1 confirm
COC(=O)/C(=C(/F)Sc1cc(C)c(O)c(C)c1)C(F)(F)F | 32.3 | 42.4* | 15.3 | -0.8 | 53.6* | 29.9 | 51.9*
COc1ccc(CN=C2NN=C(c3ccc(Cl)cc3)CS2)cc1 | 13.6 | 45.6* | -112.7 | 0.9 | 65.3* | 31.5* | 67.7*
O=C(Cc1ccccc1)NC(=S)Nc1cccc(C(F)(F)F)c1 | 28.4 | 39.2 | -7.1 | 5.2 | 41.5 | . | .
CC1(C(=O)NCc2ccccc2)CCC(=O)N1C1CC1 (stereo unspecified) | . | . | . | -0.8 | . | . | .
CC(C)C[C@H]1COc2cccc(N3CCN(Cc4ccccc4F)CC3)c2S(=O)(=O)N1 | . | . | . | 1.3 | . | . | .
O=C1c2ccccc2C(=O)c2c1ncn2-c1ccccc1 | 39.0 | 45.7* | 4.1 | 1.3 | 50.0 | 3.7 | 44.7*
COc1ccc(OC2(C)CCN(Cc3ccccc3OC(F)F)C2)cc1 (stereo unspecified) | . | . | . | 0.2 | . | . | .
CC(=O)Nc1ccc2c(c1)C(N1CC3CCC(CC3)C1)c1ccccc1-2 (stereo unspecified) | . | . | . | 1.6 | . | . | .
CC(C)(C)n1cnc2cc(NCc3ccc(Br)cc3)ccc21 | 25.5 | 52.6* | -132.3 | 0.0 | 54.2* | 37.5* | 69.2*
CCN(CC)C(=O)c1sc2nc(-c3cccs3)cc(-c3cccs3)c2c1N | 34.7 | 42.7* | -15.5 | 2.0 | 52.9* | 34.8* | 43.2*
COc1ccc(N(CC(=O)N2CCN(c3ccccc3)CC2)S(=O)(=O)c2ccccc2)cc1 | . | . | . | 0.1 | . | . | .
Cc1ccc(NC(=S)/N=C(\N)Nc2nc(C)c3ccccc3n2)cc1C | 30.7 | 20.6 | 36.0 | 2.1 | 36.8 | . | .
COc1ccc(C2C(C#N)=C(C)NC3=C2C(=O)c2ccccc23)cc1 (stereo unspecified) | 2.7 | -4.8 | 19.1 | 0.7 | 10.8 | . | .
C[C@H](CO)N1C[C@H](C)[C@H](CN(C)Cc2cccc(F)c2)Oc2ncc(Br)cc2C1=O | . | . | . | 0.7 | . | . | .
CC1(C(=O)NS(=O)(=O)Cc2ccccc2)CCN1C(=O)Cc1cc(F)ccc1F (stereo unspecified) | . | . | . | 2.5 | . | . | .
Cc1ccn2cc(C(=O)Nc3ccc4c(c3)OCCO4)nc2c1 | 29.4 | 43.8* | -36.8 | -2.0 | 50.3* | 24.8 | 49.5*
Cc1nnc2c3ccccc3c(-c3cccc4ccccc34)nn12 | . | . | . | -1.5 | . | . | .
CCCNC(=O)C1(C)CCN(C(=O)COCc2ccccc2)C1 (stereo unspecified) | . | . | . | 0.8 | . | . | .
Cc1cccc(C)c1-n1nnnc1C1(C)CCC(=O)N1Cc1cccs1 (stereo unspecified) | . | . | . | -0.1 | . | . | .
Cc1cccc(OCCCc2c(C)n[nH]c2C)c1 | 20.2 | -11.8 | 16.3 | 1.4 | -9.0 | . | .
N#Cc1ccccc1NC(=S)NC(=O)C1CCC1 | 17.0 | 5.1 | 7.5 | -0.3 | 3.5 | . | .
O[C@H]1C[C@H](c2ccc(Cl)cc2)N(CC2CCCCC2)C[C@@H]1n1cc(C2CC2)nn1 | . | . | . | -1.7 | . | . | .
Cc1nc(C)c(-c2csc(Nc3ccccn3)n2)s1 | 26.7 | 48.1* | -85.2 | 0.1 | 53.6* | 47.2* | 45.4*
CCN(CC)CCN(C)C(c1cc2ccccc2o1)c1nnnn1C(C)(C)C (stereo unspecified) | . | . | . | 0.5 | . | . | .
c1ccc(-c2ncc(-c3ccn[nH]3)s2)cc1 | 14.9 | 48.5* | -136.4 | 0.9 | 55.9* | 30.7 | 67.8*
SMILES | tim10-1 inh | TIM10 inh | Mdm2-MdmX inh | MPTP block | tim23-1 inh | TIM10 conf | tim23-1 confirm
O=S(=O)(c1ccc2ccccc2c1)N1CCN(c2ccc(O)cc2)CC1 | 30.5 | 44.0* | 16.2 | 2.2 | 57.8* | 44.0* | 48.0*
Oc1ccccc1C=NNc1nc2ccccc2s1 | . | . | . | 20.2 | . | . | .
CC(NC(=O)c1ccc([N+](=O)[O-])o1)C12CC3CC(CC(C3)C1)C2 (stereo unspecified) | -6.0 | 44.9* | 43.9 | -0.7 | 61.4* | 59.4* | -4.7
Cc1ccc2cc3cc(C(=O)NCCCN4CCCCCC4)oc3nc2c1 | 33.3 | 58.3* | -16.3 | 12.6 | 50.6* | -4.8 | 22.6
CC1CCCCN1C(=S)NC(=O)c1cc(Br)ccc1Cl (stereo unspecified) | 35.5 | 41.0* | 3.6 | -0.3 | 54.5* | 44.0* | 50.5*
Cc1c(C(=O)Nc2nc3ccccc3[nH]2)oc2ccccc12 | 31.8 | 62.3* | -195.1 | 29.5 | 58.7* | 29.5 | 74.4*
Cc1ccc(O)c(N=NC2=C(O)CC(C)(C)CC2=O)c1 | 9.5 | 42.8* | 47.2 | 10.2 | 61.4* | 27.0 | 52.2*
COc1ccc(Oc2nc(C)nc3c2oc2ccccc23)cc1 | 16.7 | 21.0 | 9.0 | 0.4 | 19.3 | . | .
O=CNc1ccc2c3c(cccc13)-c1ccccc1-2 | . | . | . | 1.8 | . | . | .
O=C(Nc1cccc(Br)c1)c1ccn[nH]1 | 1.0 | 59.2* | -13.8 | 7.9 | 57.1* | 40.7* | 59.8*
COC(=O)c1ccccc1NC(=S)NC(=O)c1ccc(C)cc1 | 26.5 | 51.1* | 13.3 | 1.4 | 59.8* | 15.4 | 45.1*
COc1ccc(-c2cc(=O)c3ccccc3s2)cc1 | 28.7 | 41.8* | -103.6 | 0.9 | 51.6* | 44.5* | 54.0*
Cc1nc2ccccc2n1C(=O)c1ccccc1[N+](=O)[O-] | 34.0 | 49.8* | -16.8 | 1.0 | 50.0 | 46.8* | 39.5*
Cc1ccc(S(=O)(=O)N2CCCC(C(=O)NCCc3ccc(Cl)cc3)C2)cc1 (stereo unspecified) | . | . | . | -0.3 | . | . | .
CCCCNC(=S)N/N=C/c1ccccc1F | 35.4 | 46.6* | -5.3 | -0.4 | 50.5* | -9.8 | 40.2*
Nc1ccc(-c2nc3ncccc3o2)c(O)c1 | 1.2 | 50.4* | -18.0 | -1.4 | 57.5* | 42.8* | 65.0*
CCc1ccccc1NC(=O)CCS(=O)(=O)c1ccc(Br)cc1 | -2.2 | -12.4 | 21.2 | 0.3 | 22.7 | . | .
CNC(=S)N/N=C/c1cn(Cc2ccc(F)cc2)c2ccccc12 | 19.4 | 40.2* | 17.4 | 5.0 | 51.3* | 49.2* | 38.5*
O=C(Nc1ccc(N2CCN(C(=O)c3cccs3)CC2)cc1)c1ccccc1F | 17.1 | -2.7 | 11.4 | 0.5 | 14.3 | . | .
Cc1ccc(/C=N/NC(=O)c2ccc3c(c2)OCCO3)s1 | -17.7 | 43.8* | 16.1 | 3.6 | 58.7* | 31.5 | 65.2*
COc1cc(NS(=O)(=O)c2ccc(C)cc2)c2c(c1N)C(=O)c1ccccc1C2=O | . | . | . | 10.2 | . | . | .
N#CC(C#N)=C1SC(=Nc2ccccc2)C(=Nc2ccccc2)N1c1ccccc1 | . | . | . | 6.4 | . | . | .
COc1cccc(-n2c(SCC(=O)N3CCOCC3)nnc2-c2c[nH]c3ccccc23)c1 | -2.4 | -3.9 | 0.9 | -0.7 | -8.1 | . | .
